Compound activity: PubChem, National Center for Advancing Translational Sciences (NCATS)
G9a block: qHTS Assay for Inhibitors of Histone Lysine Methyltransferase G9a. G9a H3K9 monomethylation, AlphaScreen, 2 h. 8.8% of 350,000 active. Potency, µM (doses to about 102 µM), hits mostly inhibitors. Histone-lysine N-methyltransferase EHMT2 (Homo sapiens), Q96KQ7; note: nearly all actives have a fitted effect of over 75% in size
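AlphaScreen read-out: biotin-H3K9 peptide (500 nM) methylation by 20 nM enzyme with 20 uM SAM, 2 h at room temperature after 15 min compound preincubation; anti-monomethyl H3K9 antibody plus donor/acceptor beads, 10 min dark.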
L3MBTL1 block: qHTS Assay for the Inhibitors of L3MBTL1. 0.66% of 230,000 active. Lethal(3)malignant brain tumor-like protein 1 (Homo sapiens), Q9Y468. Potency, µM (top dose mostly 57.1 µM), hits mostly inhibitors. AlphaScreen L3MBTL1–H3K9me1 peptide binding; note: nearly all actives have a fitted effect of over 60% in size
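First, the protein-peptide complex forms for 30 min at room temperature (L3MBTL1 50 nM, biotinylated H3K9me1 peptide 75 nM). Next, compounds are pin-transferred and incubated 30 min. Finally, AlphaScreen beads are added and read after 30 min.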
PI5P4Ka inh: qHTS for Inhibitors of phosphatidylinositol 5-phosphate 4-kinase (PI5P4K); Phosphatidylinositol 5-phosphate 4-kinase type-2 alpha (Homo sapiens), P48426; PI5P4Kalpha enzyme, ADP-Glo luminescence, 60 min; active compounds read low; max response, %; 1.2% of 330,000 active; AID 652105, 2013; active = max response of -50% or lower; inconclusive = between -30% and -50%; inactive = -30% or higher; note: value at the top dose of about 77 µM
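qHTS, 1536-well: enzyme/substrate mix, compound by pin tool, 5 microM ATP final; RT 60 min; ADP-Glo reagents 1 (45 min) then 2 (30 min); luminescence.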
JMJD2A Tudor: qHTS Assay for Inhibitors of JMJD2A-Tudor Domain; AlphaScreen JMJD2A-Tudor / H3K4me3 peptide binding; Potency, µM (highest dose often 114 µM), hits mostly inhibitors; 4.4% of 390,000 active; AID 504339, 2011; note: nearly all actives have a fitted effect of over 50% in size
BAZ2B block: qHTS Assay for Inhibitors of BAZ2B; 4.4% of 360,000 active; AlphaScreen BAZ2B-H3K14Ac peptide displacement; Potency, µM (top dose mostly 114 µM), usual class: inhibitors; Bromodomain adjacent to zinc finger domain protein 2B (Homo sapiens), Q9UIF8; note: nearly all actives have a fitted effect of over 60% in size
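Compounds, titrated to a top concentration of 110 uM, were incubated 30 min at room temperature with preformed BAZ2B/acetyl-K14 H3 peptide complex (50 nM each). Proximity signal was measured by AlphaScreen after 20 min with beads.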
HP1b binding inh: HTS for Inhibitors of HP1-beta Chromodomain Interactions with Methylated Histone Tails | AlphaScreen HP1-beta / biotin-H3K9me3 peptide binding | Chromobox protein homolog 1 (Homo sapiens), P83916 | Potency, µM (doses to about 114 µM), hits mostly inhibitors | 0.56% of 390,000 active; note: nearly all actives have a fitted effect of over 70% in size
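AlphaScreen: HP1-beta (50 nM) preformed 30 min with biotin-H3(1-18)K9me3 peptide (50 nM) in PBS pH 7.4, 0.01% Tween-20. Compound added for 30 min at RT, then streptavidin donor/nickel chelate acceptor beads (10 ug/mL) for 30 min.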
Large screens that a line does not name were inactive; ! = not active in a repeat. Sampled rows, rich in hits. Any-hit rate of the full collection: about 11%. Unless noted, calls come from the whole dose curve; as a rule, active = well fitted inhibition curve with a large enough effect; inconclusive = small, poorly fitted or top-dose-only effect; inactive = no such curve, though single readings can be large or run the other way.

COP(=O)(OC)C1(O)C(=O)Nc2ccc(Br)cc21 (stereo unspecified)	G9a block 8.91µM
COc1ccc(OC)c(C(O)C(C)N)c1 (stereo unspecified)	none
CCC(=NCCCN1CCOCC1)c1c(O)n(Cc2ccccc2)c(=O)[nH]c1=O	G9a block 12.6µM (no result: PI5P4Ka inh)
Cc1ccc(CN2CCN(C)CC2)c(C)c1	none
C/C(CC(c1ccccc1)c1c(O)c2ccccc2oc1=O)=N\NC(N)=S (stereo unspecified)	G9a block inconclusive, JMJD2A Tudor 1.26µM
COc1cc(/C=N/NP(=S)(c2ccccc2)c2ccccc2)ccc1O	G9a block 44.7µM, JMJD2A Tudor inconclusive (no result: L3MBTL1 block)
Cc1c(N=Nc2c(O)n(C)c(=O)n(C)c2=O)c(=O)n(-c2ccccc2)n1C	G9a block inconclusive, BAZ2B block 35.5µM
CCCC[C@@H](C)[C@@H](OC(=O)C[C@@H](CC(=O)O)C(=O)O)[C@H](C[C@@H](C)C[C@H](O)CCCC[C@@H](O)C[C@H](O)[C@H](C)N)OC(=O)C[C@H](CC(=O)O)C(=O)O	none (no result: L3MBTL1 block, PI5P4Ka inh, JMJD2A Tudor, BAZ2B block, HP1b binding inh)
COc1cccc(-n2c(/C=C/c3cccc(C)c3)nc3ccccc3c2=O)c1	none (no result: L3MBTL1 block, PI5P4Ka inh)
CN[C@H](CC(C)C)C(=O)N[C@H]1C(=O)N[C@@H](CC(N)=O)C(=O)N[C@H]2C(=O)N[C@H]3C(=O)N[C@H](C(=O)N[C@H](C(=O)O)c4cc(O)cc(O)c4-c4cc3ccc4O)[C@H](O)c3ccc(c(Cl)c3)Oc3cc2cc(c3O[C@@H]2O[C@H](CO)[C@@H](O)[C@H](O)[C@H]2O[C@H]2C[C@](C)(N)[C@H](O)[C@H](C)O2)Oc2ccc(cc2Cl)[C@H]1O	none (no result: L3MBTL1 block, PI5P4Ka inh, JMJD2A Tudor, BAZ2B block, HP1b binding inh)
COc1ccc(NP2(=O)OCC(C)(N)CO2)cc1 (stereo unspecified)	none (no result: G9a block, L3MBTL1 block, BAZ2B block)
CCCCn1c(-c2ccoc2C)n[nH]c1=S	G9a block 3.98µM, JMJD2A Tudor 7.94µM
Cc1[nH]n(-c2ccccc2)c(=O)c1C(c1ccc([N+](=O)[O-])cc1)c1c(C)[nH]n(-c2ccccc2)c1=O	G9a block 11.2µM, L3MBTL1 block inconclusive, JMJD2A Tudor 17.8µM, BAZ2B block 39.8µM, HP1b binding inh 35.5µM
CCN1C[C@]2(C)CC[C@H](O)[C@@]34[C@@H]5C[C@@H]6[C@@H](OC)C[C@@](O)(C5[C@H]6O)[C@@H](C[C@@H]23)[C@@H]14	none (no result: L3MBTL1 block, PI5P4Ka inh, JMJD2A Tudor, BAZ2B block, HP1b binding inh)
COc1ccc2[nH]cc(C(=O)CN(C)C)c2c1	none (no result: G9a block, L3MBTL1 block, BAZ2B block)
CCCN(CCC)CCc1ccc(O)c(O)c1	G9a block 20µM! (no result: L3MBTL1 block, PI5P4Ka inh, JMJD2A Tudor, BAZ2B block, HP1b binding inh)
Cc1[nH]n(-c2ccccc2)c(=O)c1C(C[N+](=O)[O-])c1ccccc1Cl (stereo unspecified)	G9a block inconclusive, BAZ2B block inconclusive (no result: L3MBTL1 block)
CCC(=NCC1CCCO1)c1c(O)n(Cc2ccccc2)c(=O)[nH]c1=O (stereo unspecified)	none
CCCCCCCCCC(CC)c1ccc(S(=O)(=O)O)cc1 (stereo unspecified)	none (no result: L3MBTL1 block, PI5P4Ka inh, JMJD2A Tudor, BAZ2B block, HP1b binding inh)
C[C@H](N)[C@H](O)c1ccc(O)c(O)c1	G9a block 1.58µM (no result: L3MBTL1 block, PI5P4Ka inh, JMJD2A Tudor, BAZ2B block, HP1b binding inh)
Cc1c(N=Nc2c(O)n(Cc3ccccc3)c(=O)[nH]c2=O)c(=O)n(-c2ccccc2)n1C	G9a block inconclusive, L3MBTL1 block inconclusive, JMJD2A Tudor 20µM, BAZ2B block 10µM
COc1ccc2c(c1)NP(=S)(Oc1ccccc1)N2 (stereo unspecified)	G9a block 7.08µM, L3MBTL1 block inconclusive, JMJD2A Tudor inconclusive, BAZ2B block inconclusive, HP1b binding inh inconclusive
O=Cc1ccco1	none (no result: L3MBTL1 block, PI5P4Ka inh, JMJD2A Tudor, BAZ2B block, HP1b binding inh)
CCCCn1c(O)c(C(C)=NCCN2CCOCC2)c(=O)[nH]c1=O	G9a block 22.4µM (no result: L3MBTL1 block, PI5P4Ka inh)
CCC1(CC)C(=O)NC(=O)NC1=O	none (no result: L3MBTL1 block, PI5P4Ka inh, JMJD2A Tudor, BAZ2B block, HP1b binding inh)
